Assay [1] deals with T1, Aspartate--tRNA(Asp/Asn) ligase (Mycobacterium tuberculosis (strain ATCC 25618 / H37Rv)) (UniProt P9WFW3).
T1 sequence (whole entry): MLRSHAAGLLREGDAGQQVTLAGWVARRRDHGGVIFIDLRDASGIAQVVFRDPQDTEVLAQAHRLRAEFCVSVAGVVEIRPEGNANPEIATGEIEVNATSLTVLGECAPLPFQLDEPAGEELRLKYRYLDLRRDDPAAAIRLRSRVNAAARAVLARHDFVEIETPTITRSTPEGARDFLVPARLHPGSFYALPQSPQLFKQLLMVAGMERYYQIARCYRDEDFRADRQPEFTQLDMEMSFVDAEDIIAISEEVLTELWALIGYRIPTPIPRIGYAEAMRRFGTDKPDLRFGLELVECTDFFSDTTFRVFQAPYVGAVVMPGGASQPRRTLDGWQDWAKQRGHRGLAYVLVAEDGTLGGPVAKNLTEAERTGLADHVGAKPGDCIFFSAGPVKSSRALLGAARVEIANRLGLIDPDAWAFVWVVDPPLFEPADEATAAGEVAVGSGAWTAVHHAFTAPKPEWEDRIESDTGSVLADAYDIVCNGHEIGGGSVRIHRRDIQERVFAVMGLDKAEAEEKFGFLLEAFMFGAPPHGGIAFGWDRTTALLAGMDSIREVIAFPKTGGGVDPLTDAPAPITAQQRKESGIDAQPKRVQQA
Nature of the assay: Assay for Asp RNA synthetase-1 from Mycobacterium tuberculosis. The format is functional. The arrangement: scale not given: direction of the effect not stated beside the values. The settings on record: 30 µM.

The target in assay [2] is Shiga toxin 2 (Escherichia coli O157:H7) (UniProt P09385+P09386). Nature of the assay: E. coli 0.157:H7 Shiga Toxin SOP - stx2 screening assay. The format is functional. Further details: scale not given: direction of the effect not stated beside the values. To be noted: 30 µM.

SMILES strings stand for the structures.

This note sets out measurements from ChEMBL document CHEMBL3988442, “University of Dundee, Small-Polar-MMV Screening Library” (2021).

As to `COCc1nc(C(=O)N2CCCCC2Cn2cc(C)cn2)cs1` (configuration not stated), the Percent Effect in assay [1] was 0.0865%; in assay [2], 5.33%.

For `CC(C#N)CSc1ccccc1NCC(=O)NCc1ccccc1` (configuration not stated), the Percent Effect is -8.08% in assay [1] and 21.2% in assay [2].

Turning to `Cc1nc(CN2CCCC(NCCc3ccccc3Cl)C2)no1` (configuration not stated), the Percent Effect in assay [1] was -1.91%; in assay [2], 10.1%.

As for `Cc1ccc(NC2CCN(C(=O)c3cc(C(N)=O)cs3)CC2)nn1`, the Percent Effect in assay [1] was found to be 4.69%; in assay [2], 3.48%.

`COc1ncccc1NC(=O)c1cccc(C)n1`: the Percent Effect in assay [1] is 1.43%; in assay [2], -22.7%.

As to `CCOc1ccccc1CSc1nnc(CC2CCS(=O)(=O)C2)n1C` (configuration not stated), the Percent Effect came out at 4.33% in assay [1] and 4.92% in assay [2].

Turning to `COC(C(=O)N1CCN(c2cccc(Cl)c2)C(=O)C1)c1ccccc1` (configuration not stated), the Percent Effect in assay [1] is 0.0112%; in assay [2] it was -0.212%.

With `COc1ccc(CNC(=O)C2(C#N)CCCC2)cc1`, the Percent Effect in assay [1] turned out to be 2.12%; in assay [2] it was 8.48%.

Turning to `CC(C)OCc1ccc(CNC(=O)CC(F)(F)F)cc1`, the Percent Effect was -1.66% in assay [1] and 12.4% in assay [2].

As to `COc1ccc2cc(C3CN(C(=O)C4CCOCC4)CCO3)ccc2c1` (configuration not stated), the Percent Effect worked out at 0.234% in assay [1] and 7.44% in assay [2].

For `Cc1ccoc1C(=O)N1CCO[C@H]2[C@H](OCC3CCOCC3)CC[C@@H]21`, the Percent Effect was -4.72% in assay [1] and -15.8% in assay [2].

With `c1cnn(CC2CCCN2Cc2nc(-c3ccoc3)no2)c1` (configuration not stated), the Percent Effect in assay [1] is 0.0441%; in assay [2], -0.74%.

Take `O=C(CSc1ccc2c(c1)OCCO2)NS(=O)(=O)C1CCCCC1`: the Percent Effect was 1.67% in assay [1] and -14% in assay [2].

Consider `COc1cc(CNCc2ccc(NC(=O)NC(C)C)cc2)cc(OC)c1`, for which the Percent Effect is 1.67% in assay [1] and -65.1% in assay [2].

For `Cc1cncc(C(=O)N2CCCCC2c2nc(C)cs2)c1` (configuration not stated), the Percent Effect in assay [1] was -9.59%; in assay [2], -42.4%.

With `Cc1nc(C2(O)CCCNCC2)sc1CCOc1ccc(Cl)cc1` (configuration not stated), the Percent Effect was -4% in assay [1] and -45.5% in assay [2].

For `Cc1ccc(C(=O)N2CCC3(CCC(=O)N(CC(N)=O)C3)CC2)c(O)c1`, the Percent Effect is -0.585% in assay [1] and -12.4% in assay [2].

For the compound `O=C([C@@H]1COC[C@H]2CN(C3CCOCC3)C[C@H]21)N1CCCCO1`, the Percent Effect in assay [1] is 6.99%; in assay [2], -23.5%.

`O=C(NCCc1ccsc1)Nc1cccnc1N1CCCC1`: the Percent Effect in assay [1] was 1.77%; in assay [2] it was -4.75%.

Turning to `COCC(NC(=O)c1ccc[nH]1)c1cccc(C(F)(F)F)c1` (configuration not stated), the Percent Effect in assay [1] is -2.7%; in assay [2], -17.9%.

Take `Cc1noc(C)c1CN1CC[C@@H](OCC2CC2)[C@@H](Cc2ccccc2)C1`: the Percent Effect in assay [1] is 0.779%; in assay [2], 16%.

On to `Cc1ccc(C2CCCCCN2Cc2cn(C)nc2C)s1` (configuration not stated), for which the Percent Effect was -2.17% in assay [1] and -71.3% in assay [2].

On to `Cc1noc2ncc(C(=O)NCC3CCN(C(C)C)C3)cc12` (configuration not stated), for which the Percent Effect in assay [1] came to 1.08%; in assay [2] it was 17.2%.

Regarding `COc1ccc(OCc2sc(C3(O)CCCNCC3)nc2C)cc1` (configuration not stated), the Percent Effect came out at 5.08% in assay [1] and 7.21% in assay [2].

`CCc1c(C(=O)N2CCCN(C(C)=O)CC2)cnn1C(C)(C)C`: the values for the Percent Effect in assay [1] and in assay [2] were 0.899% and 3.41%, respectively.

As for `Cc1n[nH]c(=O)c2c(NC(=O)CN3CCCC(C(F)(F)F)C3)oc(C)c12` (configuration not stated), the Percent Effect in assay [1] was -2.66%; in assay [2], -52.6%.

Regarding `CC(NC(=O)NCCCn1cncn1)c1ccc2c(c1)OCCO2` (configuration not stated), the Percent Effect in assay [1] worked out at 0.175%; in assay [2] it was 17.4%.

As to `Cc1nnc2n1CCN(C(C(=O)NC1CC1)c1ccccc1)C2` (configuration not stated), the values for the Percent Effect in assay [1] and in assay [2] were -4.48% and 15.2%, respectively.

For the compound `c1ccc(CN2CCN(Cc3cscn3)CC2)cc1`, the values for the Percent Effect in assay [1] and in assay [2] were -2.48% and 3.98%, respectively.

With `CCOC1CCCN(C(=O)c2sccc2-n2cnnn2)C1` (configuration not stated), the Percent Effect in assay [1] is -4.21%; in assay [2], -8.57%.

On to `COCCN1C[C@@H]2CCCO[C@@H]2[C@H](N(C)Cc2ccco2)C1`, for which the Percent Effect is 0.0735% in assay [1] and -6.84% in assay [2].

Take `C[C@H]1C[C@@H]2CCN(C(=O)c3ccncn3)C[C@H]2O1`: the Percent Effect in assay [1] is 4.15%; in assay [2] it was -27.6%.

In the case of `CC(=O)N(Cc1ncc(C(C)C)o1)C1CCN(Cc2nccn2C)C1` (configuration not stated), the values for the Percent Effect in assay [1] and in assay [2] were 3.99% and 17.4%, respectively.

For `CN(C)C(=O)CO[C@@H]1CC[C@H]2[C@H]1OCCN2C(=O)C1CCOCC1`, the figures for the Percent Effect in assay [1] and in assay [2] were -1.59% and -10.1%, respectively.

Consider `O=C(O)[C@]12CCCN(Cc3ccccc3)C[C@H]1CN(c1ncccn1)C2`, for which the Percent Effect in assay [1] is 6.32%; in assay [2], -14.8%.

As to `COC[C@@]12CCO[C@@H]1CCN(C(=O)Cc1ccccc1F)C2`, the Percent Effect in assay [1] is -2.8%; in assay [2], -1.69%.

As to `CCCC1CCCN(Cc2csc(-c3cnn(C)c3)n2)CC1` (configuration not stated), the Percent Effect in assay [1] was -1.75%; in assay [2], 20.9%.

`Cc1nc(CN2CCc3cncnc3C2)oc1C`: the Percent Effect in assay [1] was -1.67%; in assay [2], -14.4%.

Turning to `CN(C)CCCn1ccnc1C1CCCN(c2cc(N)ncn2)C1` (configuration not stated), the Percent Effect was -0.232% in assay [1] and 1.04% in assay [2].

With `CC(OCC(F)(F)F)C(=O)NCc1ccc(-n2cncn2)nc1` (configuration not stated), the Percent Effect in assay [1] is -3.63%; in assay [2], -8.85%.

In the case of `CS(=O)(=O)N1CCC(Oc2cnccn2)CC1`, the figures for the Percent Effect in assay [1] and in assay [2] were -0.656% and -5.3%, respectively.

`Cc1nc(CN(C)C2CCN(CCCOc3ccccc3)C2)no1` (configuration not stated): the Percent Effect in assay [1] was 2.8%; in assay [2], -39.6%.

`COCCCN1CCc2cncnc2C1`: the Percent Effect in assay [1] was 10.5%; in assay [2], -35.2%.

Take `CSC(C)C(=O)N1CCCN(Cc2cnn(C(C)C)c2)CC1` (configuration not stated): the Percent Effect is -0.235% in assay [1] and 20.4% in assay [2].

With `Cc1cnc(CN(C)C2CCN(CCc3cnn(C)c3)C2)o1` (configuration not stated), the Percent Effect in assay [1] is -2.22%; in assay [2], 9.7%.

As to `CC1CCCN(C(=O)CCc2cccnc2)C1` (configuration not stated), the Percent Effect in assay [1] was -4.28%; in assay [2] it was -0.0678%.

For the compound `Cc1c(C(=O)N2CCCC2c2cnn(C)c2)nnn1-c1ccccc1` (configuration not stated), the values for the Percent Effect in assay [1] and in assay [2] were -1.92% and -11.8%, respectively.

Turning to `CNC(=O)c1ccc(C2CN(C(=O)c3cncs3)CCO2)nc1` (configuration not stated), the Percent Effect in assay [1] was 3.26%; in assay [2], -3.71%.

On to `CN(C)C(=O)Cc1nc(CN2CCCCC2Cn2cccn2)cs1` (configuration not stated), for which the values for the Percent Effect in assay [1] and in assay [2] were 2.64% and -25.1%, respectively.

For the compound `CCC(CC)C(=O)N1CCC2(C1)CN(c1ccccc1)C(=O)CN2C` (configuration not stated), the Percent Effect in assay [1] is -4.01%; in assay [2], -3.77%.

On to `CNC(=O)C1(CCCc2cccnc2)CCCCN1` (configuration not stated), for which the Percent Effect in assay [1] worked out at 0.849%; in assay [2] it was 0.867%.
